Screening results from PubChem BioAssay.
KDM5B inh: KDM5B demethylase inhibition; KDM5B demethylase, FDH-coupled NADH fluorescence (FDH is formaldehyde dehydrogenase); Potency, µM (titrated, usually from 57.7 µM), most hits filed as inhibitors; 2.6% of 220,000 active; active = well fitted inhibition curve with a large enough effect; also: 0% is about no effect; nearly all actives have a fitted effect of over 70% in size
Target sequence (Q9UGL1 whole entry, looked up): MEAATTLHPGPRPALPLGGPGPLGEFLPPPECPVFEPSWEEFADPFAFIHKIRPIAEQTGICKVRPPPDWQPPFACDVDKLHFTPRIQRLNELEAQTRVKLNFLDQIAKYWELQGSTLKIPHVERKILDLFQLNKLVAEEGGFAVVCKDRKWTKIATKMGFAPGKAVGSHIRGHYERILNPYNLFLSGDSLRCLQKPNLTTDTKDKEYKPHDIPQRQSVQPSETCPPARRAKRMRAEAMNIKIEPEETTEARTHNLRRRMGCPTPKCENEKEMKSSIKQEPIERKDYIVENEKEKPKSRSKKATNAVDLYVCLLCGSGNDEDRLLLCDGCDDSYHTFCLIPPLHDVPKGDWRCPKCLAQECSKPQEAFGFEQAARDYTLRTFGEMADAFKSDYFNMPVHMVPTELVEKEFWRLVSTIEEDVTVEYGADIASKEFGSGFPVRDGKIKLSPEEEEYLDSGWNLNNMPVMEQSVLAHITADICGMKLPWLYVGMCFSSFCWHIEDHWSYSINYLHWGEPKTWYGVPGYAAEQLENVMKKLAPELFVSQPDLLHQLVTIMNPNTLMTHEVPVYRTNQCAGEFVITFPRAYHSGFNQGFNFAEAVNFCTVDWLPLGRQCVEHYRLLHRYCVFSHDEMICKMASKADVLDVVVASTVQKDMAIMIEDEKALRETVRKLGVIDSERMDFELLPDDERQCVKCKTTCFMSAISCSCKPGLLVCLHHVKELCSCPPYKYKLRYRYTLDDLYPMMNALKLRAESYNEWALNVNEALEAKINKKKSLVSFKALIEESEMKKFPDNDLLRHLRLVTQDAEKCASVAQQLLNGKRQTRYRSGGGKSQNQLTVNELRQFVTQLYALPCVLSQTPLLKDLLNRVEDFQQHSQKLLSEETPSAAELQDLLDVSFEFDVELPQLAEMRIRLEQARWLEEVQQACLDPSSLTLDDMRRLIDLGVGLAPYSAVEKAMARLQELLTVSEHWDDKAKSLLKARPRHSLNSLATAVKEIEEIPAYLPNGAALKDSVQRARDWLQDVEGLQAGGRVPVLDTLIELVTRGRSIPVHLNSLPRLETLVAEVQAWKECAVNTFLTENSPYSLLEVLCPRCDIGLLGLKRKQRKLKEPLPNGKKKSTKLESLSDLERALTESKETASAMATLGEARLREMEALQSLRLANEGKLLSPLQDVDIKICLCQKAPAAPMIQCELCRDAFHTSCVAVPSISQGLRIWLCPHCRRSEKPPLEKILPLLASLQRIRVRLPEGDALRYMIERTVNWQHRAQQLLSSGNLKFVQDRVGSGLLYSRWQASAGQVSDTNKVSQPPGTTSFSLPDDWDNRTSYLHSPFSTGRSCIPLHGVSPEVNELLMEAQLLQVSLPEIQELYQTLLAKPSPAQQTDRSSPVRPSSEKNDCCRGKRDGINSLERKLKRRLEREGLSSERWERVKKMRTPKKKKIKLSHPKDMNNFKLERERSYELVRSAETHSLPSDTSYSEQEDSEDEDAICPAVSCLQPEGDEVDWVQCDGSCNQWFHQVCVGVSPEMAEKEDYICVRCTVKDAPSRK
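Inhibition is measured as reduced NADH fluorescence generation from FDH coupling to formaldehyde release. Truncated KDM5BΔAP at 200 nM final acts on H3K4me3 peptide (12.5 µM in substrate mix) in pH 7.5 HEPES buffer with Tween-20, 30 min, room temperature.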
Numbers without * were called inactive; i = inactive. The full list was thinned out, with hits kept by preference. Potency is read from the fitted curve at half-maximal effect.

SMILES	KDM5B inh
CN(C(=O)CNC(=O)NC(Cc1c[nH]c2ccccc12)C(=O)O)c1ccccc1 (stereo not given)	i
O=C(c1ccc2c(c1)OCO2)N1C[C@@H](CO)[C@H](c2ccccn2)C1	i
COC(=O)c1sccc1NC(=O)N1CCCC1c1noc(COc2ccc(F)cc2)n1 (stereo not given)	31.6µM*
CC(=O)N1CCC(NC(=O)CSc2ncc(-c3ccccc3)o2)CC1	i
O=C(Cc1cccc(C(F)(F)F)c1)NC1(c2ccccc2)CCC1	i
Cc1ccc(C(=O)NCCC(=O)NCc2ccco2)cc1	i
COc1ccc(C(C)=O)cc1CN(C)CC12CC3CC(CC(C3)C1)C2	i
O=C(N[C@H]1CCOC[C@H]1C1CCOCC1)c1cc(=O)[nH]c2ccc(F)cc12	22.4µM*
C=CCCC(CN1CCCOCC1)Oc1nccc(N(C)CC)n1 (stereo not given)	i
O=C(NCc1cccnc1)c1cc(-c2cccnc2)nc2ccccc12	i
COc1ccc(-c2nc(CN3CCC(F)(F)CC3)c(C)o2)c(OC)c1C	i
CC(C)(C)CC(=O)NCCCCNC(=O)CC(C)(C)C	i
Cc1cnc(C(=O)NCC(=O)N2CCCCCNC(=O)CC2c2ccccc2)cn1 (stereo not given)	i
Oc1ccc(-c2nc(C3CC3)nc3c2CCN(Cc2ccc(F)cc2)CC3)cc1	i
CCC(=O)N1Cc2ccccc2CC2(CCCCN2CC2CCOCC2)C1 (stereo not given)	i
COC(=O)CNC(=O)C1CCCN(c2nc3ncccc3o2)C1 (stereo not given)	28.2µM*
COc1cccc(C(=O)NCCn2ccn3nc(-c4ccc(F)cc4)cc3c2=O)c1OC	i
Cc1ccc(CNC(=O)c2ccccc2NC(=O)CSc2nc(C)cs2)cc1	i
CCCCn1c(=O)n(CC(C)(C)O)c(=O)c2c1nc(CO)n2CCC	i
Cc1ccccc1C(=O)NNC(=S)NC(=O)/C=C/c1ccccc1	i
O=C(N[C@H]1CC[C@H](Nc2nccc(-c3cccnc3)n2)C1)c1ccc(O)cc1	20µM*
O=C(Oc1ccc2c(=O)c(Oc3ccccc3Br)coc2c1)c1cccs1	i
C#CCNC(=O)c1nc(-c2cccc(F)c2)c2cnccn12	35.5µM*
O=C(Nc1ccccc1)c1nn(Cc2ccccc2)c(=O)c2ccccc12	i
CCN1CCN(c2ncc(C(C)(C)C(=O)O)c(N3CCOCC3)n2)CC1	i
SMILES	KDM5B inh
Cc1noc(C)c1-c1cc2c(c(-c3ccccc3O)c1)C(=O)N(C)C2=O	i
CCCCNC(=O)NC(C(N)=O)C(N)=O	i
O=C(NCc1cccc(Cl)c1)c1ccc(N2CC3CC(C2)[C@H]2CCCC(=O)N2C3)nc1 (stereo not given in full)	i
O=C(Cc1ccc(CO)cc1)N1CCOC(C(F)(F)F)C1 (stereo not given)	i
COCCn1cnc2ccc(-c3ccc4c(c3)OCO4)nc2c1=O	i
c1cc(-c2cc(-c3ccncc3)c3cncn3c2)c2[nH]ccc2c1	i
COc1ccc(-c2[nH]nc3ncc(-c4cccnc4)nc23)c(C)c1	i
O=C(c1cccc2[nH]ccc12)N1CCC(N2C(=O)C3(CCCCC3)C2c2ccncc2)CC1 (stereo not given)	22.4µM*
CCCN(Cc1ccc(OC)cc1)Cc1cc(=O)oc2ccc(C)cc12	i
Cn1c(=O)c2nc(SCCC(=O)Nc3ccccc3)n(C)c2n(C)c1=O	i
C[S+](=O)([O-])c1ccc(-c2nc(C(=O)NCc3ccc(F)cc3)n3ccncc23)cc1	i
O=C(NCCc1ccc(Cl)cc1Cl)C1CNCCO1 (stereo not given)	i
COC[C@@H]1CN(C(=O)c2cccc3[nH]ccc23)C[C@H]1c1nc(C)no1	20µM*
CN1CCC2(C1)CN(CC1CC1)c1ccc(C(=O)NCC3CC3)cc12 (stereo not given)	35.5µM*
O=C(NCc1ccc2c(c1)OCO2)c1ccc(CN2CCc3ccccc3C2)cc1	i
Cc1ccc2c(CSc3nnnn3-c3ccc(O)cc3)cc(=O)oc2c1C	i
CC(=O)N1CCN(C(=O)c2ncoc2C2CC2)CC(O)C1 (stereo not given)	i
COCCC(=O)N[C@@H]1CN(C)C[C@H]1CN(C)C	i
O=C(C1CCCCC1)N1CC[C@H](c2nc3ccc(C(F)(F)F)cc3[nH]2)C1	i
CCc1noc(-c2ccn3c(CNC(=O)c4cc(C)ccc4C)nnc3c2)n1	25.1µM*
CC1(C)CC(=O)C2=C(C1)Nc1nonc1NC2c1ccccc1 (stereo not given)	i
C(#CCN1CCN(CC#CCOCCOCc2ccccc2)CC1)COCCOCc1ccccc1	i
O=C(NC1CC1)c1nc(-c2cccc(F)c2)c2cnccn12	i
COc1ccc(C(=O)Nc2ccc3oc(-c4ccc5ccccc5c4)nc3c2)cc1[N+](=O)[O-]	i
CCn1cc([N+](=O)[O-])c(C(=O)NCc2ccc3c(c2)OCO3)n1	i
CCOC(=O)N1CCN(C(=O)c2cc3occc3n2Cc2ccccc2)CC1	i
Cc1sc(-c2ccccc2)nc1-c1ccc(C(C)(C)C)cc1	i
Cc1ccsc1-c1[nH]nc2ncc(-c3cccc(F)c3)nc12	i
